Among the test systems are DU-145 prostate; K-562 leukemia; MALME-3M melanoma; MDA-MB-231 breast; RXF 393 renal; SF-268 CNS; SF-295 CNS; SF-539 CNS; UACC-257 melanoma; M14 melanoma; HCT-15 colon; HT29 colon; SNB-75 CNS; SNB-19 CNS; U251 CNS; PC-3 prostate; SK-MEL-5 melanoma; UACC-62 melanoma; LOX IMVI melanoma; SK-MEL-28 melanoma.
Common to all, as to experiment: NCI-60 one-dose screen, 48 h (100 = growth as untreated, 0 = no growth, -100 = all killed)
Common to all, as to settings: 10 µM unless noted

In PubChem BioAssay (NCI) one finds growth data, which are given here for seven compounds.

About 83,000 compounds went through this panel and 20% of them were active in at least one assay; those are over-represented in the sample as a whole.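 Treatment: one concentration, 48 hours, 96-well format. Scoring: percent growth, with anything below 10 considered active.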 A number with no mark means an inactive call. Activity calls are given as the source filed them.

In the case of `CCCCCC(/C=N\NC(=S)N/N=C/C(=C/c1ccccc1)CCCCC)=C\c1ccccc1`, the growth with DU-145 prostate was 88.7%; with K-562 leukemia it was 19.8%; in the assay with MALME-3M melanoma, 93.4%; with MDA-MB-231 breast, 65.6%; with RXF 393 renal, 74.8%; in the assay with SF-268 CNS it was 68%. For the same compound, the growth with SF-295 CNS was 45.7%; in the assay with SF-539 CNS, 82.4%; in the assay on UACC-257 melanoma, 98.1%; in the assay with M14 melanoma it was 77.8%; with HCT-15 colon, 45.4%; in the assay on HT29 colon, 105%. Besides, the growth in the assay on SNB-75 CNS was 102%; in the assay with SNB-19 CNS, 56.8%; with U251 CNS it was 55.3%; in the assay with PC-3 prostate, 46.1%; with SK-MEL-5 melanoma, 68.2%; with UACC-62 melanoma, 56.8%. In addition, the growth in the assay on LOX IMVI melanoma was 60.8%; in the assay on SK-MEL-28 melanoma it was 93.7%.
In the case of `Cn1c(=O)c2nc(/C=C/c3ccccc3)c(=O)[nH]c2n(C)c1=S`, the growth was 113% with DU-145 prostate; 105% in the assay on K-562 leukemia; 105% with MALME-3M melanoma; 105% with MDA-MB-231 breast; 118% in the assay on RXF 393 renal; 105% in the assay with SF-268 CNS. Besides, the growth is 99.8% in the assay on SF-295 CNS; 104% in the assay with SF-539 CNS; 112% in the assay on UACC-257 melanoma; 103% with M14 melanoma; 102% in the assay on HCT-15 colon; 109% in the assay on HT29 colon. The growth is 105% with SNB-75 CNS; 105% with SNB-19 CNS; 108% with U251 CNS; 102% in the assay with PC-3 prostate; 102% in the assay on SK-MEL-5 melanoma; 92.4% in the assay on UACC-62 melanoma. Moreover, the figures for the growth with LOX IMVI melanoma and with SK-MEL-28 melanoma were 101% and 111%, respectively.
For the compound `Cc1[nH]c(=O)[nH]c(=O)c1Br`, the growth in the assay with DU-145 prostate was 125%; in the assay with K-562 leukemia it was 98.3%; in the assay with MALME-3M melanoma, 119%; in the assay on MDA-MB-231 breast, 99.3%; in the assay with RXF 393 renal it was 115%; in the assay on SF-268 CNS, 95.2%. Besides, the growth in the assay on SF-295 CNS was 98.4%; in the assay on SF-539 CNS, 114%; in the assay on UACC-257 melanoma, 88.1%; in the assay with M14 melanoma, 107%; with HCT-15 colon, 106%; in the assay with HT29 colon, 131%. Further, the growth in the assay with SNB-75 CNS is 91.6%; in the assay on SNB-19 CNS, 98%; in the assay on U251 CNS it was 98.2%; with PC-3 prostate, 97.9%; with SK-MEL-5 melanoma it was 112%; in the assay with UACC-62 melanoma it was 97.3%. Besides, the growth in the assay with LOX IMVI melanoma is 104%; in the assay with SK-MEL-28 melanoma it was 114%.
`COC1/C=C/OC2(C)Oc3c(C)c(O)c4c(O)c(c(/C=N/Nc5ccc([N+](=O)[O-])cc5[N+](=O)[O-])c(O)c4c3C2=O)NC(=O)C(C)=C/C=C/C(C)C(O)C(C)C(O)C(C)C(OC(C)=O)C1C` (stereo not given): the growth in the assay on DU-145 prostate was 39.4%; with K-562 leukemia, 4.82% (active); with MALME-3M melanoma it was 29.2%; in the assay with MDA-MB-231 breast, -7.83% (active); in the assay with RXF 393 renal, -74.3% (active); with SF-268 CNS it was 13.8%. In addition, the growth was 81.1% in the assay with SF-295 CNS; -2.39% (active) in the assay with SF-539 CNS; 34.6% with UACC-257 melanoma; 11.4% in the assay with M14 melanoma; 41.6% with HCT-15 colon; -37.2% (active) in the assay with HT29 colon. In addition, the growth in the assay on SNB-75 CNS was 67%; in the assay with SNB-19 CNS, 38.6%; in the assay with U251 CNS, -31.9% (active); in the assay with PC-3 prostate it was 34.2%; in the assay with SK-MEL-5 melanoma it was 29.7%; with UACC-62 melanoma, -41.3% (active). Moreover, the results for the growth with LOX IMVI melanoma and in the assay with SK-MEL-28 melanoma were -56.9% (active) and 37.3%, respectively.
As to `O=C(CN1CCCCC1)Nc1nc(-c2cc3ccccc3oc2=O)cs1`, the growth in the assay with DU-145 prostate is 106%; in the assay with K-562 leukemia, 90.9%; in the assay on MALME-3M melanoma it was 103%; with MDA-MB-231 breast, 103%; in the assay with RXF 393 renal, 100%; in the assay with SF-268 CNS, 94.1%. The growth in the assay with SF-295 CNS is 102%; in the assay with SF-539 CNS, 103%; in the assay with UACC-257 melanoma it was 102%; in the assay with M14 melanoma, 107%; with HCT-15 colon, 102%; in the assay with HT29 colon, 100%. The growth in the assay with SNB-75 CNS was 82.4%; in the assay on SNB-19 CNS it was 100%; with U251 CNS, 97.4%; with PC-3 prostate it was 97.8%; with SK-MEL-5 melanoma, 96%; in the assay on UACC-62 melanoma, 91.7%. Moreover, the growth in the assay on LOX IMVI melanoma is 101%; in the assay with SK-MEL-28 melanoma it was 102%.
`O=S(=O)(NCCCNc1nccc(-c2c(-c3ccc(F)c(O)c3)nc3sccn23)n1)c1ccccc1`: the growth in the assay with DU-145 prostate is 69%; in the assay on K-562 leukemia, 37.6%; in the assay with MALME-3M melanoma it was 0.08% (active); in the assay on MDA-MB-231 breast, 47.2%; in the assay on RXF 393 renal, 26.4%; in the assay on SF-268 CNS, 74.4%. The growth in the assay on SF-295 CNS was 92.6%; in the assay with SF-539 CNS it was 88.2%; in the assay on UACC-257 melanoma it was 19.6%; in the assay with M14 melanoma, 12.6%; in the assay on HCT-15 colon, 68.5%; in the assay with HT29 colon it was 51%. The growth in the assay with SNB-75 CNS was 105%; in the assay on SNB-19 CNS it was 104%; in the assay with U251 CNS, 90.2%; in the assay on PC-3 prostate it was 61.5%; with SK-MEL-5 melanoma it was 51.1%; with UACC-62 melanoma it was 5.45% (active). Also, the results for the growth in the assay on LOX IMVI melanoma and with SK-MEL-28 melanoma were 18% and 24.1%, respectively.
Consider `CC(=O)N1N=C(c2ccc(Nc3nc(Nc4ccccc4)nc(Nc4ccccc4)n3)cc2)CC1c1ccccc1` (stereo not given), for which the growth was 97.6% in the assay with DU-145 prostate; 68.9% with K-562 leukemia; 78.7% in the assay with MALME-3M melanoma; 71.7% in the assay with MDA-MB-231 breast; 137% in the assay on RXF 393 renal; 89.2% in the assay with SF-268 CNS. The growth in the assay on SF-295 CNS is 85.6%; with SF-539 CNS, 88.8%; in the assay with UACC-257 melanoma it was 113%; in the assay on M14 melanoma, 84.6%; in the assay on HCT-15 colon, 87%; with HT29 colon, 103%. In addition, the growth in the assay with SNB-75 CNS was 90.8%; in the assay with SNB-19 CNS it was 84.3%; with U251 CNS, 92.6%; in the assay with PC-3 prostate, 80.5%; in the assay on SK-MEL-5 melanoma, 78.4%; with UACC-62 melanoma, 91%. In addition, the results for the growth in the assay on LOX IMVI melanoma and with SK-MEL-28 melanoma were 89.4% and 111%, respectively.
